# Hits are enriched below; roughly 5.6% of the tested compounds scored in any of these assays.
# PHOSPHO1 inh = inhibitors of human PHOSPHO1 phosphatase; recombinant PHOSPHO1, absorbance phosphatase assay; inhibition, % at 13.3 µM; 290,000 tested, 1.1% active; Q8TCT1; in the data active = inhibition above about 60%
# H9c2 protect = protects H9c2 cardiomyocytes from peroxide injury; H2O2 injury protection, ATPLite, 2 h; protection from H2O2 cell death, % at 20 µM; 360,000 tested, 0.63% active; AID 588492;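 active = compounds giving at least 50% protection of heart cells from peroxide-induced death in the single-dose screen, raw or plate-pattern-corrected value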
# PfM18AAP inh-1 = blocks P. falciparum M18 aspartyl aminopeptidase. recombinant PfM18AAP, H-Glu-NHMec fluorogenic cleavage. AID 1822. 290,000 tested, 1.2% active. inhibition, % at 7.35 µM;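 active = inhibition above the campaign mean inhibition over all tested compounds plus 3 SD, cut at about 28% in these data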
# PfGluPho inh = PfG6PD (Plasmodium falciparum) enzyme inhibition. PfGluPho enzyme, NADPH resazurin-diaphorase fluorescence. inhibition, % at 20 µM. 350,000 tested, 0.78% active. AID 504690;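 active = inhibition reaching at least a set limit at 20 µM in the primary screen, cut at about 59% in these data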
# ALR H2O2 inh = inhibitors of human sulfhydryl oxidase ALR | purified ALR, DTT oxidation, H2O2 HRP-luminol luminescence | inhibition, % (no concentration beside the values) | AID 485317 | 290,000 tested, 3.8% active | P55789;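 active = mean replicate inhibition above about 79%, with every replicate also reaching it, limit read from the data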
# Target sequence (P55789 whole entry, looked up): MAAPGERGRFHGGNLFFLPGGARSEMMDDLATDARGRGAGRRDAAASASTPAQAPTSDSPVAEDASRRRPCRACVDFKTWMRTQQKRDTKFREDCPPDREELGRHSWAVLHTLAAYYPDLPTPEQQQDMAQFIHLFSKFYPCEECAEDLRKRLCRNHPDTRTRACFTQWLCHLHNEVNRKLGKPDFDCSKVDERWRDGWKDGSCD
# PfM18AAP inh-2 = PfM18AAP inhibition, confirmation; shares compounds with PfM18AAP inh-1; recombinant PfM18AAP, H-Glu-NHMec fluorogenic cleavage; inhibition, % at 7.35 µM; 2,400 tested, 28% active; AID 2170;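 active = mean inhibition over replicate wells above the hit cutoff set for the earlier primary screen, cut at about 29% in these data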
# CTSL1 counter = Cathepsin L (human) inhibition, confirmation; shares compounds with PfM18AAP inh-1; purified cathepsin L1, Z-Leu-Arg-MCA fluorescence; inhibition, % at 5.96 µM; 2,400 tested, under 10 active; AID 2178;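 active = average inhibition across replicates above the hit cutoff set in the earlier primary screen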
# Target sequence (P07711 whole entry, looked up): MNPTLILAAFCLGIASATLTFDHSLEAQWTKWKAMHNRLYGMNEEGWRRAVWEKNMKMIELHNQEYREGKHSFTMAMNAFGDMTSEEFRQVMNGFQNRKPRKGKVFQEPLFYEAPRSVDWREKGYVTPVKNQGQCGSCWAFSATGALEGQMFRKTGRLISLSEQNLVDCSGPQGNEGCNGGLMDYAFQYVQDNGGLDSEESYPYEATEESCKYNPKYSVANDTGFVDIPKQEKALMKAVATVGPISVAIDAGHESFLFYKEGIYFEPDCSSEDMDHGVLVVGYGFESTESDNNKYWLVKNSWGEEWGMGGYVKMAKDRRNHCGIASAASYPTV
# A number is an active result; i = inactive; ? = inconclusive; nt = not tested or not shown.
SMILES,PHOSPHO1 inh,H9c2 protect,PfM18AAP inh-1,PfGluPho inh,ALR H2O2 inh,PfM18AAP inh-2,CTSL1 counter
CCSc1nc(-c2ccccc2)c(C#N)c(=O)[nH]1,i,i,i,i,i,nt,nt
O=S1(=O)CCN(C2CCCCCCC2)CC1,nt,i,nt,i,nt,nt,nt
O=c1c(-n2cncn2)c[nH]n1-c1cccc(Cl)n1,i,i,67,i,i,i,i
O=C(CSc1ccc2ccccc2c1)NCCc1ccc(O)c(O)c1,i,80,57,i,99,41,i
O=C(Nc1ncn[nH]1)C(F)(F)C(F)F,i,i,32,i,i,i,i
CCN(c1ccccc1)S(=O)(=O)c1ccc(NN)nc1,nt,i,nt,i,i,nt,nt
Cc1ccc([N+](=O)[O-])cc1-c1[nH]c(-c2ccc(O)c(O)c2)nc1-c1ccccc1,i,i,73.4,i,96.7,73.9,i
Cn1cc([N+](=O)[O-])c(C(=O)N(Cc2ccccc2)Cc2ccccc2)n1,i,i,i,i,i,nt,nt
CNC(=O)c1cc2c(s1)CCCCCC2,i,i,i,i,i,nt,nt
COCCN(C(=S)Nc1ccc(OC)c(Cl)c1)C1CCN(C(C)C)CC1,i,i,36,i,i,i,i
Oc1c(C(c2ccccc2)N2CCc3ccccc3C2)sc2ncnn12 (stereo not given),i,i,58,i,i,i,i
CCn1c(Cc2ccccc2)nnc1SCC(=O)Nc1ccc(OC)cc1,i,i,i,i,i,nt,nt
O=C(CN1CCN(S(=O)(=O)c2ccc(Cl)s2)CC1)N1CCOCC1,i,i,i,i,i,nt,nt
O=C(Nc1cccc(Cl)c1)Nn1cnnc1,i,i,67,i,i,58,i
COc1ccc(C(=O)n2cnnc2N)cc1,i,i,48,i,i,61,i
O=C(Cc1ccccc1Cl)c1ccccc1,nt,i,nt,i,nt,nt,nt
CC1CCCN(C(c2ccccc2)c2sc3ncnn3c2O)C1 (stereo not given),i,i,55,i,?,i,i
COc1cc2c(cc1OC)C(c1cc3cccc(C)c3[nH]c1=O)N(C(=O)c1ccco1)CC2 (stereo not given),i,i,48.4,nt,i,i,i
CCOc1ccc(-c2csc(NC(=O)CSCC(=O)O)n2)c2ccccc12,i,i,i,i,i,nt,nt
CCOc1ccc(C(=O)n2cnnc2N)cc1,i,i,48,i,nt,56,i
CCC(C(=O)Nc1ncn[nH]1)(C(F)(F)F)C(F)(F)F,i,i,53,i,i,69,i
CCCn1cnc2cc(NCc3ccc(Br)cc3)ccc21,i,i,i,i,i,nt,nt
CCN(CC(=O)N1CCOCC1)S(=O)(=O)c1cc(Cl)ccc1Cl,i,i,i,i,i,nt,nt
O=C(NNc1nccc(C(F)(F)F)n1)Nc1cccc(Cl)c1,nt,i,46,i,i,i,i
Cc1ccc(C(=O)Nc2nnc(-c3ccncc3)o2)cc1,i,i,i,i,i,nt,nt
SMILES,PHOSPHO1 inh,H9c2 protect,PfM18AAP inh-1,PfGluPho inh,ALR H2O2 inh,PfM18AAP inh-2,CTSL1 counter
O=C(NC(=S)NNC(=O)c1ccccc1O)c1cccs1,i,i,44.0,i,i,i,i
CC(=O)C(C(C)=O)c1c(Cl)c(O)c(O)c2c(C(=O)c3ccccc3)coc12,i,i,55,i,nt,55,i
Cc1ccc(N2CC(=O)N(NC(=O)c3sc4nc(C)cc(C)c4c3N)CC2=O)cc1,i,i,i,i,i,nt,nt
O=C(O)C1=C[C@@H](c2ccc3c(c2)OCO3)C[C@@H](OCc2ccc(CO)cc2)O1,i,i,36,i,i,i,i
Cc1ccsc1CNC12CC3CC(CC(C3)C1)C2,i,i,i,i,nt,nt,nt
O=C(Cc1cccs1)NNC(=S)NC(=O)c1ccco1,i,i,34,i,i,i,i
CCOC(=O)N1CCC(NC(=O)c2ccc3c(c2)sc2nc(-c4ccccc4)cn23)CC1,i,i,40,i,i,i,i
O=C(COc1ccc2c(c1)OCO2)Nc1nnc(Cc2ccccc2)s1,i,i,38,i,i,i,i
O=c1cc(CO)oc(C(Nc2ccccn2)c2ccsc2)c1O (stereo not given),i,nt,i,nt,i,nt,nt
O=C(CCNS(=O)(=O)c1ccc(Br)cc1)NCC(c1cccs1)N1CCOCC1 (stereo not given),nt,i,nt,i,nt,nt,nt
COc1ccc(Cc2c(-c3cccc(Br)c3)nc3c(C)cc(Br)cn23)c(C)c1,nt,i,nt,nt,nt,nt,nt
CC(NC(=O)NC(=O)c1ccc(F)cc1)C1CC1 (stereo not given),nt,i,nt,i,nt,nt,nt
CCOC(=O)CN1C2=NCCN2c2ccccc21,i,i,i,i,nt,nt,nt
CCOc1cccc2cc(-c3cn4cc(C)ccc4n3)c(=O)oc12,i,i,i,i,i,nt,nt
CC1(C)CC(CC(=O)NNc2nc(-c3ccccc3)cs2)C(=O)O1 (stereo not given),i,i,34.0,i,nt,i,i
COc1ccc(NC(=O)COC(=O)C2CCCN2C(=O)OC(C)(C)C)cc1Cl (stereo not given),nt,i,nt,i,nt,nt,nt
CCc1ccc(Nc2nnc(SCC(=O)c3c(N)n(C4CC4)c(=O)[nH]c3=O)s2)cc1,nt,i,nt,i,i,nt,nt
CCOc1cc(/C=C2\CN(C)C/C(=C\c3ccc(O)c(OCC)c3)C2=O)ccc1O,i,i,44,i,nt,i,i
COc1ccc(C(=O)NC2CCSc3ccccc32)cc1S(=O)(=O)N1CCOCC1 (stereo not given),nt,i,nt,i,i,nt,nt
C[n+]1cccc(C2C(C#N)=C(N)Oc3c2ccc2ccccc32)c1 (stereo not given),i,i,38,i,i,i,i
COc1ccc(CNC(=O)CN(Cc2ccccc2)C(=O)CCC(=O)Nc2ccccn2)cc1,i,i,i,i,i,nt,nt
Cc1ccc2nc(-c3cccc(S(=O)(=O)N4CCCC4)c3)cn2c1,i,i,i,i,i,nt,nt
CCc1nc2ccc(C(=O)N(C)Cc3ccco3)cn2c1N(C)Cc1ccc(OC)cc1,nt,i,nt,nt,nt,nt,nt
Cc1ccc(S(=O)(=O)N(C)C[C@@H]2OCc3cn(nn3)CCCC(=O)N([C@@H](C)CO)C[C@H]2C)cc1,nt,i,nt,i,nt,nt,nt
O=C(c1cccs1)N1CCN(Cc2nc(-c3ccccc3)no2)CC1,nt,i,nt,i,nt,nt,nt
CC1CCN(S(=O)(=O)c2ccc3c(c2)N(CC(=O)NCCCN2CCCCC2)C(=O)CS3)CC1,i,i,i,i,i,nt,nt
NS(=O)(=O)c1ccc(CNC(=O)CNC(=O)c2ccc(F)cc2)cc1,i,i,i,i,nt,nt,nt
COC(=O)c1ccc(OC(=O)c2cccnc2SC)cc1,i,i,i,i,nt,nt,nt
